What all share (conditions): mRNA level, 48 h; actives raise or lower the signal
Read-out in assay [1]: Glutathione S-Transferase (GSTA2), GSTA2 (gene 2939)
The assay is described as follows: LTEA_HepaRG_GSTA2: Life Technologies and Expression Analysis (LTEA) Assay for Glutathione S-Transferase (GSTA2) using HepaRG (AID 2283497). The method in brief: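 qRT-PCR readout of GSTA2 transcript, normalized to three housekeeping genes, fitted bidirectionally against 0.5% DMSO baseline. Differentiated HepaRG cells received compound for 48 h at 8 concentrations (top 100 uM, half-log steps).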

Read-out in assay [2]: Glutamate-cysteine ligase catalytic (GCLC), GCLC (gene 2729)
As to the kind of experiment: LTEA_HepaRG_GCLC: Life Technologies and Expression Analysis (LTEA) Assay for Glutamate-cysteine ligase catalytic (GCLC) using HepaRG (AID 2283498). The method in brief: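 HepaRG, 48 h exposure, 8-pt half-log series from 100 uM, 0.5% DMSO vehicle; TaqMan qRT-PCR for GCLC mRNA, housekeeping-normalized; bidirectional curve fit vs DMSO baseline.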

Read-out in assay [3]: growth arrest and DNA damage 45 (GADD45G), GADD45G (gene 10912)
As to the kind of experiment: LTEA_HepaRG_GADD45G: Life Technologies and Expression Analysis (LTEA) Assay for growth arrest and DNA damage 45 (GADD45G) using HepaRG (AID 2283499). The method in brief: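 Gain or loss of GADD45G mRNA, quantified by TaqMan qRT-PCR against three housekeeping genes, is fitted in both directions relative to 0.5% DMSO. Human HepaRG cultures receive test chemical for 48 h at up to 100 uM.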

Read-out in assay [4]: Glutamate-cysteine ligase regulatory (GCLM), GCLM (gene 2730)
The assay is described as follows: LTEA_HepaRG_GCLM: Life Technologies and Expression Analysis (LTEA) Assay for Glutamate-cysteine ligase regulatory (GCLM) using HepaRG (AID 2283500). The method in brief: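 HepaRG, 48 h dosing, 100 uM top, half-log x8, 0.5% DMSO vehicle. Readout: GCLM mRNA by TaqMan qRT-PCR, housekeeping-normalized (ACTB/GAPDH/POLR2A). Curves fit bidirectionally vs DMSO baseline.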

Read-out in assay [5]: Heat shock 70 kDa protein 1 (HSPA1A), gene 3303
As to the kind of experiment: LTEA_HepaRG_HSPA1A: Life Technologies and Expression Analysis (LTEA) Assay for Heat shock 70 kDa protein 1 (HSPA1A) using HepaRG (AID 2283502). The method in brief: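 HepaRG, 48 h exposure, 8-pt half-log CRC from 100 uM in 0.5% DMSO, duplicates. Readout: TaqMan qRT-PCR of HSPA1A mRNA, housekeeping-normalized (ACTB/GAPDH/POLR2A). Bidirectional fit vs 0.5% DMSO baseline.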

Read-out in assay [6]: Hypoxia-inducible factor 1-alpha (Homo sapiens) (UniProt Q16665)
The assay is described as follows: LTEA_HepaRG_HIF1A: Life Technologies and Expression Analysis (LTEA) Assay for Hypoxia-inducible factor 1 (HIF1A) Trancription factor using HepaRG (AID 2283503). The method in brief: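 Gain- or loss-of-signal HIF1A mRNA changes are fitted against a DMSO baseline. HepaRG cultures receive eight concentrations, highest 100 uM, for 48 h in serum-free induction medium with 0.5% DMSO.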

Read-out in assay [7]: 3-Hydroxy-3-Methylglutaryl-CoA Synthase 2 (HMGCS2), HMGCS2 (gene 3158)
As to the kind of experiment: LTEA_HepaRG_HMGCS2: Life Technologies and Expression Analysis (LTEA) Assay for 3-Hydroxy-3-Methylglutaryl-CoA Synthase 2 (HMGCS2) using HepaRG (AID 2283504). The method in brief: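 HepaRG, plated 48 h then switched to serum-free induction media; cmpd 8-pt, max 100 uM, 1/2-log, 0.5% DMSO, n=2, 48 h. HMGCS2 mRNA by Fluidigm TaqMan qRT-PCR, ACTB/GAPDH/POLR2A norm; bidirectional fit vs DMSO.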

Read-out in a further assay: HGF (gene 3082)
The assay is described as follows: LTEA_HepaRG_HGF: Life Technologies and Expression Analysis (LTEA) Assay for Hepatocyte Growth Facto (HGF) using HepaRG (AID 2283505). The method in brief:
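Read-out is HGF transcript level by qRT-PCR, normalized to three housekeeping genes, fitted bidirectionally against 0.5% DMSO vehicle. Human HepaRG cells received test chemicals for 48 h at up to 100 uM.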

Read-out in assay [8]: Insulin Like Growth Factor 1 (IGF1), IGF1 (gene 3479)
As to the kind of experiment: LTEA_HepaRG_IGF1: Life Technologies and Expression Analysis (LTEA) Assay for Insulin Like Growth Factor 1 (IGF1) using HepaRG (AID 2283506). The method in brief: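 qRT-PCR readout of IGF1 mRNA, normalized to three housekeeping genes, after 48 h chemical exposure of HepaRG cells. Concentrations: 8-point half-log series, top 100 uM, 0.5% DMSO vehicle. Gain or loss fitted against DMSO baseline.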

Read-out in assay [9]: Intercellular Adhesion Molecule 1 (ICAM1), ICAM1 (gene 3383)
The assay is described as follows: LTEA_HepaRG_ICAM1: Life Technologies and Expression Analysis (LTEA) Assay for Intercellular Adhesion Molecule 1 (ICAM1) using HepaRG (AID 2283507). The method in brief: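 Readout is qRT-PCR mRNA level, normalized to three housekeeping genes and fitted bidirectionally against 0.5% DMSO vehicle. Human HepaRG cultures received compound for 48 h, top concentration 100 uM with half-log dilutions.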

Read-out in assay [10]: Insulin-like growth factor-binding protein 1 (IGFBP1), IGFBP1 (gene 3484)
As to the kind of experiment: LTEA_HepaRG_IGFBP1: Life Technologies and Expression Analysis (LTEA) Assay for Insulin-like growth factor-binding protein 1 (IGFBP1) using HepaRG (AID 2283508). The method in brief: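 Thawed HepaRG cells are plated for 48 h, switched to serum-free induction medium, then dosed in duplicate for another 48 h (100 uM top, half-log steps). Lysates in RLT go to qRT-PCR, and gain or loss of signal is fitted relative to vehicle.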

Read-out in assay [11]: Interleukin 6 (IL6), IL6 (gene 3569)
The assay is described as follows: LTEA_HepaRG_IL6: Life Technologies and Expression Analysis (LTEA) Assay for Interleukin 6 (IL6) using HepaRG (AID 2283509). The method in brief: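 qRT-PCR read-out of IL6 transcript, normalized to three housekeeping genes, after 48 h chemical exposure of HepaRG cells; 8-point half-log series, top 100 uM, 0.5% DMSO vehicle. Bidirectional curve fitting against DMSO baseline.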

Read-out in assay [12]: Interleukin 6 Receptor (IL6R), IL6R (gene 3570)
As to the kind of experiment: LTEA_HepaRG_IL6R: Life Technologies and Expression Analysis (LTEA) Assay for Interleukin 6 Receptor (IL6R) using HepaRG (AID 2283510). The method in brief: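 HepaRG, 48 h exposure, 8-pt half-log series, top 100 uM, 0.5% DMSO vehicle, duplicates. Read-out: TaqMan qRT-PCR of IL6R transcript, housekeeping-gene normalized. Gain or loss fitted relative to DMSO baseline.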

Read-out in assay [13]: Keratin 19 (KRT19), KRT19 (gene 3880)
The assay is described as follows: LTEA_HepaRG_KRT19: Life Technologies and Expression Analysis (LTEA) Assay for Keratin 19 (KRT19) using HepaRG (AID 2283512). The method in brief: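 KRT19 transcript levels, measured by Fluidigm qRT-PCR against three housekeeping genes, are fitted for gain or loss of signal relative to DMSO. Human HepaRG cells receive test chemicals (top 100 uM, half-log steps, 0.5% DMSO) for 48 hours.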

Read-out in assay [14]: JUN Transcription Factor, JUN (gene 3725)
The assay is described as follows: LTEA_HepaRG_JUN: Life Technologies and Expression Analysis (LTEA) Assay for JUN Transcription Factor using HepaRG (AID 2283513). The method in brief:
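HepaRG, 48 h exposure, 8-pt half-log series top 100 uM, 0.5% DMSO, duplicate. JUN mRNA by qRT-PCR (Fluidigm), housekeeping-normalized (ACTB/GAPDH/POLR2A); bidirectional curve fit vs DMSO baseline.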

Read-out in assay [15]: Lipase C (LIPC), LIPC (gene 3990)
The assay is described as follows: LTEA_HepaRG_LIPC: Life Technologies and Expression Analysis (LTEA) Assay for Lipase C (LIPC) using HepaRG (AID 2283514). The method in brief:
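HepaRG, 48 h exposure, 8-pt half-log series from 100 uM in 0.5% DMSO, duplicates. Readout: LIPC mRNA by Fluidigm qRT-PCR, housekeeping-normalized (ACTB/GAPDH/POLR2A). Gain or loss fitted bidirectionally against DMSO baseline.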

Read-out in assay [16]: Lipoprotein lipase (LPL), LPL (gene 4023)
The assay is described as follows: LTEA_HepaRG_LPL: Life Technologies and Expression Analysis (LTEA) Assay for Lipoprotein lipase (LPL) using HepaRG (AID 2283515). The method in brief: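 HepaRG, 48 h exposure, 8-pt half-log dilutions from 100 uM, 0.5% DMSO vehicle, duplicates; qRT-PCR (Fluidigm array) of LPL mRNA vs housekeeping genes; bidirectional curve fit relative to DMSO baseline.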

Read-out in assay [17]: MicroRNA 122 (MIR122), gene 406906
As to the kind of experiment: LTEA_HepaRG_MIR122: Life Technologies and Expression Analysis (LTEA) Assay for MicroRNA 122 (MIR122) using HepaRG (AID 2283516). Note: the transcript read is the microRNA miR-122. The method in brief: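 qRT-PCR read-out (TaqMan, Fluidigm array), normalized to three housekeeping genes; HepaRG cells dosed 48 h at 8 concentrations up to 100 uM in 0.5% DMSO, duplicate; gain or loss fitted against DMSO baseline.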

Read-out in assay [18]: Glutathione S-transferase M3 (GSTM3), GSTM3 (gene 2947)
As to the kind of experiment: LTEA_HepaRG_GSTM3: Life Technologies and Expression Analysis (LTEA) Assay for Glutathione S-transferase M3 (GSTM3) using HepaRG (AID 2283501). The method in brief: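 HepaRG, plated 48 h, then serum-free induction medium; test chemical 48 h, duplicate; 100 uM top, half-log x8, 0.5% DMSO. Read-out: GSTM3 mRNA (TaqMan qRT-PCR, Fluidigm array). Bidirectional fit vs DMSO.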

Read-out in assay [19]: Potassium channel subfamily K member 1 (KCNK1), KCNK1 (gene 3775)
As to the kind of experiment: LTEA_HepaRG_KCNK1: Life Technologies and Expression Analysis (LTEA) Assay for Potassium channel subfamily K member 1 (KCNK1) using HepaRG (AID 2283511). The method in brief: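 HepaRG, 48 h exposure, 8-pt half-log series top 100 uM, 0.5% DMSO vehicle, duplicates. Readout: KCNK1 transcript by qRT-PCR (Fluidigm array), housekeeping-normalized; bidirectional curve fit relative to DMSO baseline.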

Our source for the outcome and AC50 values is PubChem BioAssay (EPA / NIEHS).

Each structure is given as a SMILES string. The source made the active and inactive calls. Rule for the calls: active = hit-call score of the fitted dose curve at least 0.9, where 1 is the maximum; inactive = score below 0.9.

Sequence of Hypoxia-inducible factor 1-alpha (Homo sapiens) (Q16665 whole entry, looked up): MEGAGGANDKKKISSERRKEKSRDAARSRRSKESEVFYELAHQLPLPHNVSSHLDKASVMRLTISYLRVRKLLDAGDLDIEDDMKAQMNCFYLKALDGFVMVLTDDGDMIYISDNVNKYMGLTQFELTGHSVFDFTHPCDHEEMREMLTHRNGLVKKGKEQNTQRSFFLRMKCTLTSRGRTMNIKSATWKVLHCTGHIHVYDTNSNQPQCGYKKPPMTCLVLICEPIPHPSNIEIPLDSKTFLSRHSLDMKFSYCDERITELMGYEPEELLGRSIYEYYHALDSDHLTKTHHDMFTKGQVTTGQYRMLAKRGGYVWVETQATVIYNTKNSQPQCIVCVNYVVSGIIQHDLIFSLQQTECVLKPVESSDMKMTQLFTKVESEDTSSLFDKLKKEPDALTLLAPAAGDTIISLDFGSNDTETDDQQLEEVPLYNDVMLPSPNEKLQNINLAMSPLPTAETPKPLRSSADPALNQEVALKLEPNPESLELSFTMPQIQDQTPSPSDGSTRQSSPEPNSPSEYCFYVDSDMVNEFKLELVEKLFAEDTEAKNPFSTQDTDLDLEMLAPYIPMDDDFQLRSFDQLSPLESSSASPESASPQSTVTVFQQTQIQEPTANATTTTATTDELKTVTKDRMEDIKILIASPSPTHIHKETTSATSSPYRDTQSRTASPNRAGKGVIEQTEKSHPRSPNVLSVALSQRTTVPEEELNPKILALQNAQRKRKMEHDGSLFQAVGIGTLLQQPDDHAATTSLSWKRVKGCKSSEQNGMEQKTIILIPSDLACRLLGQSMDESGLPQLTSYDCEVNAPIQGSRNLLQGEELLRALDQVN

A word on the AC50: it is the concentration at which the activity in the assay is half-maximal. `CC(C)(O)c1ccc(CNC(=O)c2cccnc2Oc2ccc(F)cc2)cc1`: the molecule was called inactive in assay [1], in [2], in [3], in [4], in [5] and in [6]. Further, the call (in assay [7]; with HGF (gene 3082); in assay [9]; in assay [10]; in [11]; in assay [12]) was inactive. Besides, the molecule was called inactive in assay [13], in assay [14], in assay [15], in [16] and in assay [17]. In addition, in assay [8], the concentration at half-maximal activity (AC50) is 50 µM (active).
Regarding `CCCC[C@H]1CN(CC2CCOCC2)C(=O)OC12CCN(C1(C)CCN(C(=O)c3c(C)ncnc3C)CC1)CC2`, the result in [1], in assay [2], in assay [3], in assay [18], in assay [5] and in assay [6] was inactive. For the same molecule, the call (in [7]; with HGF (gene 3082); in assay [8]; in [9]; in assay [10]; in assay [11]) was inactive. Moreover, the call in assay [12], in assay [19], in assay [13], in assay [14], in assay [15] and in assay [16] was inactive. The call in assay [17] was inactive.
Consider `C=CCc1ccc(OC)c(OC)c1`, for which the molecule was called inactive in [1], in assay [2], in assay [3], in assay [18], in assay [5] and in assay [6]. In addition, the molecule was classed as inactive (in assay [7]; with HGF (gene 3082); in [8]; in [9]; in [10]; in assay [11]). Besides, the molecule was called inactive in [12], in assay [19], in assay [13], in assay [14], in [15] and in assay [16]. In assay [17], the molecule was called inactive.
